This note sets out measurements from ChEMBL document CHEMBL1961873, “Compounds: GSK PKIS; Assays: Nanosyn kinase panel” (2012).

Broadly, the inhibition is the relative decrease from the control value, in per cent.

The target in assay [1] is Fibroblast growth factor receptor 4 (Homo sapiens) (UniProt P22455). Conditions: at 1 µM.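 Note: reported figure is the averaged percent inhibition of FGFR4, from the GSK PKIS kinase screening panel.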
Assay [2] concerns the target Tyrosine-protein kinase Fgr (Homo sapiens) (UniProt P09769). Conditions: at 0.1 µM.
Assay [3] has the same target. As to conditions: at 1 µM.
Assay [4] deals with Vascular endothelial growth factor receptor 1 (Homo sapiens) (UniProt P17948). Conditions: at 0.1 µM.
The target is the same in assay [5]. As to conditions: at 1 µM.
For assay [6], the target named is Receptor-type tyrosine-protein kinase FLT3 (Homo sapiens) (UniProt P36888). Conditions: at 0.1 µM.
Assay [7] has the same target. Conditions: at 1 µM.
The subject of assay [8] is T1, Receptor-type tyrosine-protein kinase FLT3 (Homo sapiens), P36888 [D835Y].
T1 sequence (whole entry): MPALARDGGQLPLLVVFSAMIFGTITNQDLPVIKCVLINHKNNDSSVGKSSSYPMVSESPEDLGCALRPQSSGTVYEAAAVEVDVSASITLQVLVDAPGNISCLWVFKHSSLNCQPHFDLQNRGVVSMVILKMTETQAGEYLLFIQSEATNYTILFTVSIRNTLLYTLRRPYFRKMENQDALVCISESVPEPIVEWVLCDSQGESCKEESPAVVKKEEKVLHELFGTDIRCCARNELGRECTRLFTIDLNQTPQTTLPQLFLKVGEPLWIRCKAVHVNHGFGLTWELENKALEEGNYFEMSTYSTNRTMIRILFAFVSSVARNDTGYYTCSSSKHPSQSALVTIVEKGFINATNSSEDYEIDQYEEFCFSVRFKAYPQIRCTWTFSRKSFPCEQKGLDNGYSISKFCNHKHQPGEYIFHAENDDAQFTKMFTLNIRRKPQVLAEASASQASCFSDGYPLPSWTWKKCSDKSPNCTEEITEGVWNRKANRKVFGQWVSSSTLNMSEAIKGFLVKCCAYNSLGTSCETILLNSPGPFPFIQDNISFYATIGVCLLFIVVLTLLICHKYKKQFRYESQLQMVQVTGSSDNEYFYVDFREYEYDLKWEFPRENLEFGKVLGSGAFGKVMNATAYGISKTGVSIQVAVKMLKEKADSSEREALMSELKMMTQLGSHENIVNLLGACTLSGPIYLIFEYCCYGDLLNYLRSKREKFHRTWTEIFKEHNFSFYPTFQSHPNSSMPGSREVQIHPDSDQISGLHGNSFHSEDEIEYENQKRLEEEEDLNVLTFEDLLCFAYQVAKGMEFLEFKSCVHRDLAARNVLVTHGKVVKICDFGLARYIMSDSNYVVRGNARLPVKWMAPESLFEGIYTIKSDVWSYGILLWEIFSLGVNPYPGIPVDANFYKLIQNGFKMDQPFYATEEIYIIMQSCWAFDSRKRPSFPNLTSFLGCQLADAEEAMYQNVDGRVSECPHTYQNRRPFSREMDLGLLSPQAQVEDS
As to conditions: at 0.1 µM.

For assay [9], the target named is Non-receptor tyrosine-protein kinase TYK2 (Homo sapiens) (UniProt P29597). Conditions: at 1 µM.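 Note: values are mean percent inhibition of TYK2 kinase.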
Sequence of Non-receptor tyrosine-protein kinase TYK2 (Homo sapiens) (P29597 whole entry): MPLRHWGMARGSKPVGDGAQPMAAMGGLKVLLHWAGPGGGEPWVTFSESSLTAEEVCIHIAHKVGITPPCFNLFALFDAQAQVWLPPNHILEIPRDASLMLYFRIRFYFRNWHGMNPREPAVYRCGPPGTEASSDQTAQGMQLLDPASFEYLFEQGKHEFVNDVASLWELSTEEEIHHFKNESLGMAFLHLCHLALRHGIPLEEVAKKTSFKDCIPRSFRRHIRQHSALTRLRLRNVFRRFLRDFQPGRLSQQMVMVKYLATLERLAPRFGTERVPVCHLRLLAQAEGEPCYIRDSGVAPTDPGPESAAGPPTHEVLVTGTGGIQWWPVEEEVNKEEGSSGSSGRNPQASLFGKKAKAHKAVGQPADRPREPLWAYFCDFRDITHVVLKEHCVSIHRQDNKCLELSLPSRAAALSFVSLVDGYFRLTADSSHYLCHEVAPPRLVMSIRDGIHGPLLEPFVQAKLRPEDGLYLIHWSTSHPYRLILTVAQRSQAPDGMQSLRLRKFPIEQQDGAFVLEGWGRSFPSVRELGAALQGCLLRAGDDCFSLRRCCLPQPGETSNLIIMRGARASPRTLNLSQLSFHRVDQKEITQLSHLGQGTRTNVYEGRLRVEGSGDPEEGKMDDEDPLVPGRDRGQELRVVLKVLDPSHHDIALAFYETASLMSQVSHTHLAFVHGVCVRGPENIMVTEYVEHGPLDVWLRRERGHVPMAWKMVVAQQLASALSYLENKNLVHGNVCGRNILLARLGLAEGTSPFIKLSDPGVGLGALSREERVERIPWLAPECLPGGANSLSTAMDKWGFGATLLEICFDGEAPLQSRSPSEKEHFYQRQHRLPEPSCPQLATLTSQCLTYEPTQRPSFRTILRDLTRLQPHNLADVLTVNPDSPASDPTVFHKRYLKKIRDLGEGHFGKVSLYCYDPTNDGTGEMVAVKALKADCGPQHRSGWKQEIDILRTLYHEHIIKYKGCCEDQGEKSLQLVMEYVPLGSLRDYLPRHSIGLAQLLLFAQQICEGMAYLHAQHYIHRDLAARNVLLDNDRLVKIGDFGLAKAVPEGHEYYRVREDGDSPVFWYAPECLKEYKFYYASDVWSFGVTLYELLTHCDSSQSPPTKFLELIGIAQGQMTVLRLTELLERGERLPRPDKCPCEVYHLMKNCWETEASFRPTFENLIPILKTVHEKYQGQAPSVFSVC
Assay [10] concerns the target T2, Tyrosine-protein kinase receptor TYRO3 (Homo sapiens) (UniProt Q06418).
T2 sequence (whole entry): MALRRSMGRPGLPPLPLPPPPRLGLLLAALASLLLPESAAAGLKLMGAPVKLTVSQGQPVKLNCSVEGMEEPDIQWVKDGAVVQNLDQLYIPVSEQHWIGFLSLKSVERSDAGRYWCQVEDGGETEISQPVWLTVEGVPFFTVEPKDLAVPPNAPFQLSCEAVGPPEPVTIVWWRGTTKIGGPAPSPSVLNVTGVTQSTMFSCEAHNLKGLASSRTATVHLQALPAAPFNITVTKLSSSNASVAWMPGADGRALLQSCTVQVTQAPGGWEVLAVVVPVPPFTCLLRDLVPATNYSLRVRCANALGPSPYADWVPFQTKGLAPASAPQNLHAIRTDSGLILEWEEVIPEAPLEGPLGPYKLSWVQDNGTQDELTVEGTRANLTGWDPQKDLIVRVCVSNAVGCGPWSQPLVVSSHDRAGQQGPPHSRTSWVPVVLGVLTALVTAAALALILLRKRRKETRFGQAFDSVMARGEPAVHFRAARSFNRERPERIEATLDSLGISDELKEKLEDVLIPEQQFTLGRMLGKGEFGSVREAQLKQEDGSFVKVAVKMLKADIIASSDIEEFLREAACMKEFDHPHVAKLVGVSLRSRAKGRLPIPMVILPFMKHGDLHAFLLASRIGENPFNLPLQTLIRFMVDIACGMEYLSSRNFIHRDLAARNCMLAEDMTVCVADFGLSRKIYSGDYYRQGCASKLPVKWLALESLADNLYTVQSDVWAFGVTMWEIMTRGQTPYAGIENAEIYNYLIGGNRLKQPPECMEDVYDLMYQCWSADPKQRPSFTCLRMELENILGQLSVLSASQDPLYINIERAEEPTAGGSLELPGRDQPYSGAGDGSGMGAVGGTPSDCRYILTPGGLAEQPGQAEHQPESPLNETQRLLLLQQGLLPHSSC
As to conditions: at 0.1 µM.

Assay [11] deals with T2, Tyrosine-protein kinase receptor TYRO3 (Homo sapiens). Conditions: at 1 µM.
The target of assay [12] is Tyrosine-protein kinase Yes (Homo sapiens) (UniProt P07947). As to conditions: at 0.1 µM.
Sequence of Tyrosine-protein kinase Yes (Homo sapiens) (P07947 2-543 limits assumed): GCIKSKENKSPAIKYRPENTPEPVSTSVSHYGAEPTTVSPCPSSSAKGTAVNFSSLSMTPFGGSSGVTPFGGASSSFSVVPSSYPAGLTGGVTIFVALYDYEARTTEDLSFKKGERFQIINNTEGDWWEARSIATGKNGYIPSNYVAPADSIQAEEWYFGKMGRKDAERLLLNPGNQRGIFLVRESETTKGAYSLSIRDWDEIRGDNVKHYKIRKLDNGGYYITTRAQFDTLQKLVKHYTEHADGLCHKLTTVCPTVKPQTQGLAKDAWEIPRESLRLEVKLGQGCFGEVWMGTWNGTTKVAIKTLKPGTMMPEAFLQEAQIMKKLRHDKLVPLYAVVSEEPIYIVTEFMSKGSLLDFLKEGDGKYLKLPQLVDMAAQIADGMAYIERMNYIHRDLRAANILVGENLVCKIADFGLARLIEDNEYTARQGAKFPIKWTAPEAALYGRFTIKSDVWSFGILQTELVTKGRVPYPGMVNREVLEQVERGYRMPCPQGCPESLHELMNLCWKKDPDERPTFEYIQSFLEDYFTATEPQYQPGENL
For assay [13] the target is unchanged. As to conditions: at 1 µM.
Assay [14] concerns the target T3, Tyrosine-protein kinase ZAP-70 (Homo sapiens) (UniProt P43403).
T3 sequence (whole entry): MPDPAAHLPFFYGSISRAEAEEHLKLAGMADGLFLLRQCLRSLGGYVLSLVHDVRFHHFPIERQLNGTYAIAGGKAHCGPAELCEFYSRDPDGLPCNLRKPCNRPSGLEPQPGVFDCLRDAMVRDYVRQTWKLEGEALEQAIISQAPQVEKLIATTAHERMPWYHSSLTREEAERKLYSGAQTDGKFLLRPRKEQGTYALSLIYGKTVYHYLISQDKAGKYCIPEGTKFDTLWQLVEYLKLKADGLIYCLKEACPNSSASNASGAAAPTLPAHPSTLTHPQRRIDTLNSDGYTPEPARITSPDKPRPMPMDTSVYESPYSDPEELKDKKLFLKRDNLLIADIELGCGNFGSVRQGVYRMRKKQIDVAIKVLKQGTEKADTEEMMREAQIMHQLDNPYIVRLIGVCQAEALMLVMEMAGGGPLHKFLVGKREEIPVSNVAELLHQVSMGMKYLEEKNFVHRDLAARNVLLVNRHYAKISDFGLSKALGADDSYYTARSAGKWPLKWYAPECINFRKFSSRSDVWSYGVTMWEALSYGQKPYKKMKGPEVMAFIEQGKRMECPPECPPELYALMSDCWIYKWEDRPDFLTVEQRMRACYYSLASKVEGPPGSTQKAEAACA
As to conditions: at 0.1 µM.

Assay [15] concerns the target T3, Tyrosine-protein kinase ZAP-70 (Homo sapiens). Conditions: at 1 µM.
Assay [16] deals with Serine/threonine-protein kinase B-raf (Homo sapiens) (UniProt P15056). As to conditions: at 0.1 µM.
Sequence of Serine/threonine-protein kinase B-raf (Homo sapiens) (P15056 whole entry): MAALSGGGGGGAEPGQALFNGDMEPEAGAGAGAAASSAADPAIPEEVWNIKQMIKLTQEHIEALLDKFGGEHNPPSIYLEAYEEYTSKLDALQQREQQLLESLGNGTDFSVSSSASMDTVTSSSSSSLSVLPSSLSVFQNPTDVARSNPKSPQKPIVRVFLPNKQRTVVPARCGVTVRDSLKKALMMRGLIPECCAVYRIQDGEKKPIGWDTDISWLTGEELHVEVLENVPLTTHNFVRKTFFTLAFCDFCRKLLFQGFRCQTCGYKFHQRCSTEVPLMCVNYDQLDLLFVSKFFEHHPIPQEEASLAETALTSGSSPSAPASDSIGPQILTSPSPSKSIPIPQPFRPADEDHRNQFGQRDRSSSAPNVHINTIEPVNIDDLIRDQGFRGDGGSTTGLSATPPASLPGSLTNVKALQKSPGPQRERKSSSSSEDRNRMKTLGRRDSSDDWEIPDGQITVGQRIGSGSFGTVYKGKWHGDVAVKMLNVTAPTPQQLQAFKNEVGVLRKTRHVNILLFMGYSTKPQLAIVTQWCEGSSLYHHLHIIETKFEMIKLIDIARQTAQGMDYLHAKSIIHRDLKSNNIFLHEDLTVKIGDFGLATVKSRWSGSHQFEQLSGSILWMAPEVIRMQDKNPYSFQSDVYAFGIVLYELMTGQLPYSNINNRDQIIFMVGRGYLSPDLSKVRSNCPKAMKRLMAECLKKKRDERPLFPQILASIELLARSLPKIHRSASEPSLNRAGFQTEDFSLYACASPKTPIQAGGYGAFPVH
Assay [17] shares this target. Conditions: at 1 µM.
In assay [18] the test system is Serine/threonine-protein kinase B-raf (Homo sapiens), P15056 [V600E]. As to conditions: at 0.1 µM.
Sequence of Serine/threonine-protein kinase B-raf (Homo sapiens), P15056 [V600E] (P15056 whole entry V600E): as the sequence (P15056 whole entry) above, with V600E counted along it
Assay [19] shares this test system. As to conditions: at 1 µM.
The target in assay [20] is RAF proto-oncogene serine/threonine-protein kinase (Homo sapiens) (UniProt P04049). As to conditions: at 0.1 µM.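 Note: values are mean CRAF kinase inhibition from profiling of the GSK Published Kinase Inhibitor Set.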
Sequence of RAF proto-oncogene serine/threonine-protein kinase (Homo sapiens) (P04049 whole entry): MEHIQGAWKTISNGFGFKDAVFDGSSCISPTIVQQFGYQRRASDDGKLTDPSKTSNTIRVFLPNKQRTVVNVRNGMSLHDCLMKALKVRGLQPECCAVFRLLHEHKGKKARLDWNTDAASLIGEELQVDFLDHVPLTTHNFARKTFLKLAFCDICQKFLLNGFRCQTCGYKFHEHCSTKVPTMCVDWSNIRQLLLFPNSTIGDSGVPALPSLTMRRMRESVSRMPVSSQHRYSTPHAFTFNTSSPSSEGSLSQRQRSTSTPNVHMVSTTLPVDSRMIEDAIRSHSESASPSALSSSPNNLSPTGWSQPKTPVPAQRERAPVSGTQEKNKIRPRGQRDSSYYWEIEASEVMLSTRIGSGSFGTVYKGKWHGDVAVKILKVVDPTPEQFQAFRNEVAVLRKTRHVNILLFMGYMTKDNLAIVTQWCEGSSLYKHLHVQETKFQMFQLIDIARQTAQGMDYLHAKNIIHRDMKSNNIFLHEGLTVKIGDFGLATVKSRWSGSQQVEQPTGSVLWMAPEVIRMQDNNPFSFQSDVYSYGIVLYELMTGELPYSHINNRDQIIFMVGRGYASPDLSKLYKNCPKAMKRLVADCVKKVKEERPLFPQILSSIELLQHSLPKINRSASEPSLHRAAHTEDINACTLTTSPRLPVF

Sequence of Fibroblast growth factor receptor 4 (Homo sapiens) (P22455 22-802 limits assumed): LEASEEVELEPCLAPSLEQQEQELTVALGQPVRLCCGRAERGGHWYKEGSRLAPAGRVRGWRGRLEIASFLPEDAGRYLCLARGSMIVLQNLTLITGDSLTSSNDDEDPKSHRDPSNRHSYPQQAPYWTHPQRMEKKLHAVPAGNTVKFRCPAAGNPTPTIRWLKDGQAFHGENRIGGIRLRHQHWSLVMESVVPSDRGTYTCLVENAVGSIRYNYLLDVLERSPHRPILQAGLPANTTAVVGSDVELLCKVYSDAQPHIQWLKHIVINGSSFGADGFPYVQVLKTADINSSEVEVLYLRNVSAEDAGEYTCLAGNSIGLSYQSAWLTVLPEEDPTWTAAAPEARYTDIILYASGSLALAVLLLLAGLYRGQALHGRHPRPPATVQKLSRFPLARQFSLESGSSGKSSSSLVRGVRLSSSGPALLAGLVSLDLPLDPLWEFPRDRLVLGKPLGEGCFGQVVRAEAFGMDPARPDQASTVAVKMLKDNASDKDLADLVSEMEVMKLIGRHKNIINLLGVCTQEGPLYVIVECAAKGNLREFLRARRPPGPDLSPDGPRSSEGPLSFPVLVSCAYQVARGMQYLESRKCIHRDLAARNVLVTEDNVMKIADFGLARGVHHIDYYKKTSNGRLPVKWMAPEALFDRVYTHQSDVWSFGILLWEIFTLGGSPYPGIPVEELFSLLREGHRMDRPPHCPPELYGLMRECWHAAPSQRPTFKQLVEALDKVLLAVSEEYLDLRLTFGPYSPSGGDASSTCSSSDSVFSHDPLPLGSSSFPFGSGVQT
Sequence of Tyrosine-protein kinase Fgr (Homo sapiens) (P09769 2-529 limits assumed): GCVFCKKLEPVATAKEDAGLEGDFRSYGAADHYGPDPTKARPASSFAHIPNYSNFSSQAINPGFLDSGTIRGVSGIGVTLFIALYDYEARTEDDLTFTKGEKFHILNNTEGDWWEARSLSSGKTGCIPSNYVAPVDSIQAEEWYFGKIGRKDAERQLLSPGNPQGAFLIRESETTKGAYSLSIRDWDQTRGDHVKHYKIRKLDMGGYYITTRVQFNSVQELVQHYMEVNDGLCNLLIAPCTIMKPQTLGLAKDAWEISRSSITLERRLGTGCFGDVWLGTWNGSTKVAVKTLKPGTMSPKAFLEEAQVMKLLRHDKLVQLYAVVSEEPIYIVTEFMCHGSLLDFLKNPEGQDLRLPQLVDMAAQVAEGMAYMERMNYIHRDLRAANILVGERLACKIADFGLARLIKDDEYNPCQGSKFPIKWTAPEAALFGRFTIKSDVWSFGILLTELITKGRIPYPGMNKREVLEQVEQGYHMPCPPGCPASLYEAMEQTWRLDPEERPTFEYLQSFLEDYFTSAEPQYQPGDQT

As for `FC(F)(F)c1cccc(Nc2nccc(-c3cnn4nc(-c5ccccc5)ccc34)n2)c1`, the inhibition in assay [1] is 1.26%; in assay [2], 2.98%; in [3], 8.69%; in assay [4] it was 2.04%; in assay [5], 1.17%; in [6] it was 1.84%. The inhibition in [7] is 18.2%; in [8], -4.32%; in assay [9] it was -5.81%; in assay [10] it was -0.57%; in assay [11], 0.62%; in [12] it was 2.51%. Also, the inhibition in [13] came to 24.8%; in assay [14], 0.98%; in [15], 2.56%; in assay [16], 3.36%; in [17], 4.64%; in assay [18] it was 2.72%. For the same compound, the inhibition was 4.02% in assay [19] and -0.56% in assay [20].
As for `CN(C)CCCNc1nccc(-c2c(-c3ccc(F)cc3)nn3cc(C(F)(F)F)ccc23)n1`, the inhibition was -0.45% in [1]; 1.41% in assay [2]; 9.12% in [3]; 0.51% in [4]; 1.19% in assay [5]; 0.5% in assay [6]. Moreover, the inhibition in assay [7] was 4.18%; in assay [8], -2.41%; in [9], -0.14%; in assay [10] it was 1.1%; in assay [11], 1.35%; in assay [12] it was 0.79%. In addition, the inhibition in assay [13] was -0.45%; in assay [14], -2.33%; in assay [15] it was -4.78%; in assay [16], 2.11%; in [17] it was 2.24%; in assay [18], 2.52%. Moreover, the values for the inhibition in assay [19] and in assay [20] were 2.19% and 3.17%, respectively.
`O=C1Nc2ccccc2/C1=C/Nc1ccc(-n2cncn2)cc1`: the inhibition in [1] was 2.81%; in assay [2], 4.93%; in [3] it was 12.8%; in assay [4], 4.03%; in assay [5], 24.1%; in assay [6], 12.5%. Further, the inhibition is 53.7% in assay [7]; 16.4% in assay [8]; 12.3% in [9]; 3.19% in [10]; 10.2% in assay [11]; 3.29% in [12]. Further, the inhibition in assay [13] is 15.7%; in assay [14], 4.53%; in assay [15] it was 7.33%; in [16] it was 6.1%; in assay [17] it was 6.87%; in assay [18], 7.05%. The inhibition came out at 6.86% in [19] and 15.1% in assay [20].
With `COc1ccc2cc(-c3c(-c4ccncc4)nc(-c4ccc([S+](C)[O-])cc4C)n3C)ccc2c1` (centres undefined), the inhibition is 2.85% in assay [1]; 0.53% in [2]; 4.65% in assay [3]; 0.86% in assay [4]; 5.84% in assay [5]; -0.09% in [6]. Further, the inhibition is -1% in assay [7]; 0.23% in [8]; 0.94% in assay [9]; 0.37% in [10]; 2.2% in [11]; 3.84% in [12]. In addition, the inhibition was 21.3% in assay [13]; -0.83% in [14]; -0.09% in assay [15]; 0.29% in [16]; -0.78% in [17]; -0.1% in assay [18]. Also, the inhibition in [19] was -0.41%; in assay [20] it was -0.64%.
With `COc1ccc(-c2ccc3c(NC(=O)C4CC4)n[nH]c3n2)cc1`, the inhibition in [1] was 0.39%; in [2], 3.05%; in assay [3], 6.74%; in assay [4], -0.58%; in [5] it was 0.09%; in assay [6], 0.61%. Moreover, the inhibition in assay [7] was 3.42%; in [8] it was -3.58%; in [9], -0.42%; in assay [10] it was 2.92%; in [11] it was 21.7%; in assay [12], 2.13%. Further, the inhibition in [13] was 8.75%; in [14], 0.8%; in [15] it was -3.24%; in [16], 3.14%; in [17], 2%; in assay [18], 3.73%. The inhibition is 1.97% in assay [19] and -1.88% in assay [20].
Regarding `Fc1ccc(-c2c(-c3ccncc3)nc3n2CCS3)cc1`, the inhibition stood at 0.11% in assay [1]; 2.37% in assay [2]; 2.64% in [3]; 0.25% in assay [4]; 1.28% in assay [5]; 0.81% in [6]. Also, the inhibition in assay [7] is 1.71%; in assay [8], -1.87%; in assay [9], 0.83%; in assay [10], 1.94%; in [11], 1.69%; in [12] it was 2.78%. The inhibition was 5.33% in assay [13]; 0.51% in assay [14]; -2.36% in [15]; 4.16% in [16]; 4.3% in assay [17]; 3.07% in [18]. For the same compound, the inhibition came out at 4.28% in assay [19] and 2.08% in [20].
On to `Clc1ccc(CNc2nccc(-c3cnn4ncccc34)n2)cc1`, for which the inhibition in assay [1] was 1.27%; in assay [2], 3.59%; in assay [3] it was 4%; in [4], -1.24%; in assay [5] it was 6.44%; in assay [6] it was 1.16%. Further, the inhibition is 1.79% in assay [7]; 2.77% in assay [8]; 1.83% in assay [9]; 1.5% in assay [10]; 2.27% in assay [11]; -0.37% in assay [12]. Also, the inhibition in assay [13] was -1.15%; in assay [15], -0.35%; in [16], 0.05%; in assay [17] it was 3.64%; in assay [18], 0.12%; in [19] it was 2.83%. Also, the inhibition in assay [20] came out at 1.36%.
